Measured values published in PubChem BioAssay (NCI).
Compounds without any hit were thinned out: in the full panel of roughly 83,000, 20% have a hit.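 Percent growth is the endpoint: 0 to 100 indicates growth inhibition (40 means 60% inhibition), 0 means no net growth, and negative values indicate cell death.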 Unmarked numbers belong to inactive results. Calls of active or inactive are those of the source. The calls were made as follows: active = growth percent below 10; inactive = the rest.

tested on: RPMI-8226 leukemia; test: NCI-60 one-dose screen, 48 h (100 = growth as untreated, 0 = no growth, -100 = all killed); conditions: 10 µM unless noted

Structure (SMILES) | growth
C=C1c2c(C)nn(-c3ccc(C#CCOC4OC(CO)C(O)C(O)C4O)cc3)c2N(C)C23C[C@H]1C1(C)c4c(C)nn(-c5ccc(C#CCOC6OC(CO)C(O)C(O)C6O)cc5)c4N(C)C(C)(C[C@H]12)C3 (some centres undefined) | -36.4% (active)
[O-]/[N+](=C\C=C\c1ccccc1)c1ccccc1 | 87.3%
CN1CCN(Cc2ccc(NC(=O)c3[nH]ncc3Nc3ccnc4ccnn34)cc2)CC1 | 111%
CCCOc1ccc2c(c1)CC[C@@H]1[C@@H]2CC[C@@]2(C)[C@H]1CC[C@]2(C)O | 56.5%
COc1ccc(C2=NN(C(=O)c3cc(OC)c(OC)c(OC)c3)C(c3ccc(C#N)cc3)C2)cc1OC (centres undefined) | 60.8%
CO[C@H]1CC(O[C@@H]2/C(C)=C/C[C@@H]3C[C@@H](C[C@]4(CC[C@H](C)[C@@H](C5CCCCC5)O4)O3)OC(=O)[C@@H]3C=C(C)/C(=N/O)[C@H]4OC/C(=C\C=C\[C@@H]2C)[C@]43O)O[C@@H](C)C1O (some centres undefined) | -28.8% (active)
O=C1CC(C(F)(F)F)=NN1C(=O)c1nn(-c2ccc(Cl)cc2)cc1O | 71.6%
CCCCc1nc(Cl)c(CO)n1Cc1ccc(-c2ccccc2-c2nn[nH]n2)cc1 | 115%
CN(C)c1ccc2[nH]c3c(C(N)=O)cc(=O)c(=O)c=3oc2c1 | 5% (active)
CCC1(c2ccccc2)Oc2ccccc2-n2c(C#N)c3ccccc3c2C1=O (centres undefined) | 92.6%
O=C1Nc2ccc(F)cc2/C1=C/c1nc(-c2ccc(F)cc2)n2ccccc12 | 117%
COc1cc(C(=O)/C=C/c2cccnc2Nc2ccccc2)cc(OC)c1OC | -40.3% (active)
Fc1ccc([C@@H]2CCNC[C@H]2COc2ccc3c(c2)OCO3)cc1 | 32.9%
CCCc1nn(C)c2c(=O)[nH]c(-c3cc(S(=O)(=O)N4CCN(C)CC4)ccc3OCC)nc12 | 101%
COc1ccc(-c2cc(Cc3cccs3)c(=O)n(Cn3cncn3)n2)cc1 | 98.7%
CC[N+](CC)(CCOCCOCC[N+](CC)(CC)Cc1ccc([N+](=O)[O-])cc1)Cc1ccc([N+](=O)[O-])cc1 | 96.6%
S=C1SCN(Cc2ccccc2)CN1Cc1ccco1 | 37.5%

Structure (SMILES) | growth
O=C(CSc1nc2c(n1Nc1ccccc1)-c1ccccc1SC2)Nc1nc(-c2ccc(Cl)cc2)cs1 | 86.1%
C=C(C)[C@@H]1C/C=C(/C=O)CC[C@@H]2O[C@@]2(C)CC/C=C(\C)CC1 | -7.67% (active)
CC[C@@H]1OC(=O)[C@H](C)[C@@H](O[C@H]2C[C@@](C)(OC)[C@@H](O)[C@H](C)O2)[C@H](C)[C@@H](O[C@@H]2O[C@H](C)C[C@H](N(C)C)[C@H]2O)[C@](C)(O)C[C@@H](C)[C@@H]2N[C@@H](COCCOC)O[C@H]([C@H]2C)[C@]1(C)O | 88.8%
C[n+]1c2ccccc2c(Nc2ccc(N3CCCCC3)cc2)c2[nH]c3ccccc3c21 | -72.4% (active)
Nc1ccc2c(c1)/C(=N/O)c1cc([N+](=O)[O-])ccc1-2 | 58.9%
COc1cc(/C=C/c2nnc(-c3cc(-c4ccccc4)n[nH]3)o2)cc(OC)c1OC | 83%
O=C(O)c1ccc(NC(=O)c2ccc(Nc3ccnc(C(F)(F)F)c3)cc2)cc1 | 98.3%
Cc1c(C(N)=O)sc2ncn(Cc3ccccc3)c(=O)c12 | 59.5%
C[C@@H]1CC[C@H]2[C@@H](C)C(O)O[C@@H]3O[C@]4(C)CC[C@@H]1[C@]32OO4 (some centres undefined) | 3.35% (active)
Cn1c(=O)c2c(nc(Br)n2CCC(=O)Nc2ccc(F)cc2)n(C)c1=O | 101%
N=C(N)/N=C(\CCc1nc2ccccc2[nH]1)c1nc2ccccc2[nH]1 | 105%
CCOc1cccc(C2CC(=O)Nc3cc4c(cc32)OCO4)c1 (centres undefined) | 71.1%
COc1ccc(C2=NNC(c3cc(Cc4ccc(O)c(C5CC(c6ccc(OC)cc6)=NN5)c4)ccc3O)C2)cc1 (centres undefined) | 26.9%
O=C(c1ccccc1)c1ccco1 | 101%
CCC(=O)Nc1ccccc1C#C/C=C\C#Cc1ccccc1C(F)(F)F | 100%
COc1cc(C2C=C(c3ccc(C)cc3)Nc3nc(SC)[nH]c(=O)c32)ccc1Oc1ccnc2cc(Cl)ccc12 (centres undefined) | 65.6%
Cc1cc(N2CCOCC2)nc(N2CCOCC2)n1 | 99.2%
